# In PubChem BioAssay (EPA / NIEHS):
# More than one record can exist for a structure, and the calls need not agree. Activity calls are given as the source filed them. The calls were made as follows: active = hit-call score of the fitted dose curve at least 0.9, where 1 is the maximum; inactive = score below 0.9.
# Columns and labels:
# [1] = read-out: Plasminogen activator inhibitor-1 (PAI1), SERPINE1 (gene 5054); assay: BSK_MyoF_PAI1: BioMAP Diversity Plus: MyoF Assay for Plasminogen activator inhibitor-1 (PAI1) Biomarker Activity (AID 2284256); conditions: primary human lung fibroblasts;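 as to outcome: PAI-1 read 24 h after compound addition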
# Summary of the method: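 Primary human lung fibroblasts treated with chemical for 24 h; PAI-1 levels quantified by ELISA relative to DMSO. Cytotoxicity was assessed in parallel cultures by SRB total-protein staining (0.1% SRB after 10% TCA fixation, 560 nm).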
# [2] = read-out: Interleukin-8 (IL8), CXCL8 (gene 3576); assay: BSK_MyoF_IL8: BioMAP Diversity Plus: MyoF Assay for Interleukin-8 (IL8) Biomarker Activity (AID 2284261); conditions: primary human lung fibroblasts
# Summary of the method: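 Human lung fibroblast (MyoF system) cultures dosed for 24 h, then IL-8 measured by ELISA. Response taken relative to DMSO; parallel SRB total-protein staining for cytotoxicity.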
# [3] = read-out: Decorin, DCN (gene 1634); assay: BSK_MyoF_Decorin: BioMAP Diversity Plus: MyoF Assay for Decorin Biomarker Activity (AID 2284265); conditions: primary human lung fibroblasts
# Summary of the method: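 Human lung fibroblast cultures were dosed for 24 h, and decorin was then measured by ELISA. Parallel cultures were stained with sulforhodamine B for total protein as a cytotoxicity check. Gain of signal was fitted relative to DMSO.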
# [4] = BSK_MyoF_SRB: Viability Assessment in the BioMAP Diversity Plus: MyoF Assay (AID 2284267); conditions: primary human lung fibroblasts;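 also: total protein by SRB absorbance in parallel cultures as cytotoxicity measure; cells assessed 24 h after compound addition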
# Summary of the method: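 Confluent human lung fibroblasts were exposed to test chemicals for 24 h. Parallel wells were then fixed in 10% TCA, stained with 0.1% sulforhodamine B and measured at 560 nm. DMSO served as baseline for curve fitting.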
# [5] = read-out: TIMP metallopeptidase inhibitor 1 (TIMP1), TIMP1 (gene 7076); assay: BSK_MyoF_TIMP1: BioMAP Diversity Plus: MyoF Assay for TIMP metallopeptidase inhibitor 1 (TIMP1) Biomarker Activity (AID 2284269); conditions: primary human lung fibroblasts
# Summary of the method: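 Primary human lung fibroblasts, MyoF multiplex system; chemical exposure 24 h; TIMP-1 by ELISA; positive fitting direction vs DMSO control.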
# [6] = read-out: Matrix Metallopeptidase 1 (MMP1), MMP1 (gene 4312); assay: BSK_MyoF_MMP1: BioMAP Diversity Plus: MyoF Assay for Matrix Metallopeptidase 1 (MMP1) Biomarker Activity (AID 2284268); conditions: primary human lung fibroblasts
# Summary of the method: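 Human lung fibroblast primary cells; MMP1 measured by ELISA 24 h after dosing, fitted in the positive direction relative to DMSO. Parallel SRB staining (0.1%, after 10% TCA fixation, 560 nm) assesses overt cytotoxicity.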
# [7] = read-out: Interleukin-8 (IL8), CXCL8 (gene 3576); assay: BSK_KF3CT_IL8: BioMAP Diversity Plus: KF3CT Assay for Interleukin-8 (IL8) Biomarker Activity (AID 2284254); conditions: primary human keratinocytes with fibroblasts
# Summary of the method: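 Human keratinocyte/foreskin fibroblast co-culture dosed 24 h; IL-8 measured by ELISA relative to DMSO. Parallel cultures stained with SRB for total protein to flag cytotoxicity.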
# [8] = read-out: Intercellular Adhesion Molecule 1 (ICAM1), ICAM1 (gene 3383); assay: BSK_BE3C_ICAM1: BioMAP Diversity Plus: BE3C Assay for Intercellular Adhesion Molecule 1 (ICAM1) Biomarker Activity (AID 2284278); conditions: primary human bronchial epithelial cells;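 also: cell-surface ICAM-1 protein level quantified by ELISA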
# Summary of the method: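 Here, ICAM-1 levels on confluent human bronchial epithelial primary cells are read by ELISA at 24 h after chemical dosing. Parallel SRB staining (0.1% after 10% TCA fixation, 560 nm) checks cytotoxicity.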
# [9] = read-out: Interferon-inducible T-cell alpha chemoattractant (ITAC), CXCL11 (gene 6373); assay: BSK_BE3C_ITAC: BioMAP Diversity Plus: BE3C Assay for Interferon-inducible T-cell alpha chemoattractant (ITAC) Biomarker Activity (AID 2284279); conditions: primary human bronchial epithelial cells
# Summary of the method: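 Steps: dose human bronchial epithelial cells with chemical; incubate 24 h; measure I-TAC by ELISA; fit endpoint in positive direction against DMSO control. Cytotoxicity was checked in parallel cultures by SRB staining at harvest.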
# [10] = read-out: Interleukin-8 (IL8), CXCL8 (gene 3576); assay: BSK_BE3C_IL8: BioMAP Diversity Plus: BE3C Assay for Interleukin-8 (IL8) Biomarker Activity (AID 2284280); conditions: primary human bronchial epithelial cells
# Summary of the method: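 Measured at 24 h after treatment, IL-8 from human primary bronchial epithelial cells is determined by ELISA, and the response is modelled as increasing relative to DMSO negative control.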
structure (smiles),measurement,setting,value
CCC(C)(C#N)N=NC(C)(C#N)CC (centres undefined),outcome,[1],inactive
same,outcome,[2],inactive
same,outcome,[3],inactive
same,outcome,[4],inactive
same,outcome,[5],inactive
Cc1cc(Cl)ccc1OC(C)C(=O)O (centres undefined),outcome,[1],inactive
same,outcome,[2],inactive
same,outcome,[3],inactive
same,outcome,[4],inactive
same,outcome,[5],inactive
Oc1ccc(Cc2ccc(O)cc2)cc1,outcome,[1],inactive
same,outcome,[2],inactive
same,outcome,[3],inactive
same,outcome,[4],inactive
same,outcome,[6],inactive
same,outcome,[5],inactive
Cc1cccc(OP(=O)(Oc2cccc(C)c2)Oc2cccc(C)c2)c1,AC50,[1],0.016 µM (active)
same,outcome,[2],inactive
same,outcome,[3],inactive
same,outcome,[4],inactive
same,outcome,[6],inactive
same,outcome,[5],inactive
O=C1C=CC(=O)c2ccccc21,AC50,[1],4.23 µM (active)
same,outcome,[2],inactive
same,AC50,[3],1.33 µM (active)
same,AC50,[4],4.69 µM (active)
same,AC50,[5],4.43 µM (active)
Cc1ccc(OP(=O)(Oc2ccc(C)cc2C)Oc2ccc(C)cc2C)c(C)c1,outcome,[1],inactive
same,outcome,[2],inactive
same,outcome,[3],inactive
same,outcome,[4],inactive
same,AC50,[6],5.97 µM (active)
same,outcome,[5],inactive
CC(C)(C)c1cc([N+](=O)[O-])cc(C(C)(C)C)c1O,AC50,[1],0.016 µM (active)
same,outcome,[2],inactive
same,outcome,[3],inactive
same,outcome,[4],inactive
same,outcome,[6],inactive
same,outcome,[5],inactive
CC(C)(COCC1CO1)COCC1CO1 (centres undefined),outcome,[1],inactive
same,outcome,[2],inactive
same,outcome,[3],inactive
same,outcome,[4],inactive
same,outcome,[6],inactive
same,outcome,[5],inactive
CCOC(=O)CC(=O)CCl,outcome,[1],inactive
same,outcome,[2],inactive
same,outcome,[3],inactive
same,outcome,[4],inactive
same,outcome,[6],inactive
same,outcome,[5],inactive
CCN(CC)C(=O)C(Cl)=C(C)OP(=O)(OC)OC,outcome,[1],inactive
same,outcome,[2],inactive
same,outcome,[3],inactive
same,outcome,[4],inactive
same,outcome,[6],inactive
same,outcome,[5],inactive
NC(=O)CCl,outcome,[1],inactive
same,outcome,[2],inactive
same,outcome,[3],inactive
same,outcome,[4],inactive
same,outcome,[5],inactive
OC(Cc1ccccc1Cl)(Cn1[nH]cnc1=S)C1(Cl)CC1 (centres undefined),AC50,[1],34.5 µM (active)
same,AC50,[2],12.3 µM (active)
same,outcome,[3],inactive
same,AC50,[4],32.2 µM (active)
same,outcome,[6],inactive
same,outcome,[5],inactive
O=S(=O)(C(Cl)(Cl)Cl)C(Cl)(Cl)Cl,AC50,[1],3.03 µM (active)
same,outcome,[2],inactive
same,AC50,[3],3.37 µM (active)
same,AC50,[4],3.81 µM (active)
same,AC50,[5],2.93 µM (active)
Cc1ccc2nc3sc(=O)sc3nc2c1,outcome,[1],inactive
same,AC50,[2],3.31 µM (active)
same,AC50,[3],5 µM (active)
same,outcome,[4],inactive
same,AC50,[6],5 µM (active)
same,outcome,[5],inactive
CCCCOC(=O)COC(=O)c1ccccc1C(=O)OCCCC,outcome,[7],inactive
same,outcome,[8],inactive
same,outcome,[9],inactive
same,outcome,[10],inactive
O=C(Cc1ccccc1)OCCc1ccccc1,outcome,[7],inactive
same,outcome,[8],inactive
same,outcome,[9],inactive
same,outcome,[10],inactive
Nc1ccc(N)cc1,outcome,[1],inactive
same,outcome,[2],inactive
same,outcome,[3],inactive
same,outcome,[4],inactive
same,outcome,[5],inactive
O=C(O)COc1cc(Cl)c(Cl)cc1Cl,outcome,[1],inactive
same,outcome,[2],inactive
same,outcome,[3],inactive
same,outcome,[4],inactive
same,outcome,[6],inactive
same,outcome,[5],inactive
CCOP(=O)(OCC)SCCSCC,outcome,[1],inactive
same,outcome,[2],inactive
same,outcome,[3],inactive
same,outcome,[4],inactive
same,outcome,[6],inactive
same,outcome,[5],inactive
CCOC(=O)CCN(SN(C)C(=O)Oc1cccc2c1OC(C)(C)C2)C(C)C,outcome,[1],inactive
same,outcome,[2],inactive
same,outcome,[3],inactive
same,outcome,[4],inactive
same,outcome,[5],inactive
O=[N+]([O-])c1ccc(Nc2ccccc2)cc1,outcome,[1],inactive
same,outcome,[2],inactive
same,outcome,[3],inactive
same,outcome,[4],inactive
same,outcome,[5],inactive
Nc1c(Oc2ccccc2)cc(O)c2c1C(=O)c1ccccc1C2=O,outcome,[1],inactive
same,AC50,[2],10 µM (active)
same,outcome,[3],inactive
same,outcome,[4],inactive
same,outcome,[5],inactive
O=c1oc2ccccc2c(O)c1C(CC(O)c1ccc(-c2ccc(Br)cc2)cc1)c1ccccc1 (centres undefined),AC50,[1],3.64 µM (active)
same,AC50,[2],19.1 µM (active)
same,AC50,[3],9.45 µM (active)
same,AC50,[4],9.02 µM (active)
same,AC50,[5],7.83 µM (active)
OCCCCO,outcome,[7],inactive
same,outcome,[8],inactive
same,outcome,[9],inactive
same,outcome,[10],inactive
N#CCCC(Br)(C#N)CBr (centres undefined),AC50,[1],26.4 µM (active)
same,outcome,[2],inactive
same,outcome,[3],inactive
same,AC50,[4],14.1 µM (active)
same,AC50,[5],20 µM (active)
CC1(C)[C@H](C(=O)O[C@H](C#N)c2cccc(Oc3ccccc3)c2)[C@@H]1/C=C(\Cl)C(F)(F)F,AC50,[1],0.0141 µM (active)
same,outcome,[1],inactive
same,outcome,[2],inactive
same,outcome,[3],inactive
same,outcome,[4],inactive
same,outcome,[5],inactive
